From PubChem BioAssay (NCATS)
Inconclusive results are not listed. Calls of active or inactive are those of the source. Unless noted, calls follow the shape of the dose curve; as a rule, active = well fitted curve in the direction sought with a large enough effect; inconclusive = small, poorly fitted or top-dose-only effect, or another doubt; inactive = no such curve, though single readings can be large; an effect the other way counts as inactive or inconclusive.

Experiments:
[1] = qHTS assay for small molecule disruptors of the mitochondrial membrane potential - 5 hr assay (AID 651755; calls by dose curve; also: % is scaled to controls: 0 for no effect and ±100 for the full control effect; nearly all actives have a fitted effect of over 40% in size)
In short: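 HepG2 cells (2,000/well), attached overnight, exposed to compound 5 hr at 37C, then Mito-MPS dye 30 min. Fluorescence read for monomers (490/535 nm) and aggregates (540/590 nm).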

[2] = biological target: Tumor necrosis factor (Homo sapiens) (UniProt P01375); assay: qHTS assay to identify small molecules that stimulate Tumor Necrosis Factor-alpha (TNF-alpha) secretion (AID 651757; active = well fitted curve in the direction sought with a large enough effect in the signal ratio; the % refers to the signal ratio; also: 0% is about no effect)
In short: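 Read-out is HTRF, a TR-FRET sandwich of cryptate- and XL665-labeled anti-TNF-alpha antibodies detecting cytokine secreted by THP-1 cells. Cells had been incubated with test compounds at 37 C for 17 hrs beforehand.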

[3] = qHTS assay for environmental chemicals that activate the Aryl hydrocarbon Receptor (AhR) signaling pathway (AID 651777); conditions: 1A2-DRE human hepatoma cells, luciferase, 24 h; activation: hits give high values; also: % of control where 0% means no effect; nearly all actives have a fitted effect of over 15% in size
In short: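 Quantitative HTS in stably transfected human liver-derived cells whose luciferase gene sits downstream of the CYP1A2 promoter and dioxin response element. After 24 hr exposure at 37 C, One-Glo luminescence was measured.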

[4] = biological target: Peroxisome proliferator-activated receptor alpha (Homo sapiens) (UniProt Q07869); assay: qHTS assay for small molecule agonists of the peroxisome proliferator-activated receptor alpha (PPARalpha) signaling pathway (AID 651778); conditions: PathHunter PPARalpha complementation, chemiluminescence, 6 h; max response: hits give high values; also: % of control where 0% means no effect
In short: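 Enzyme-fragment complementation assay in which ligand-bound PPARalpha translocates and forms an active enzyme that generates chemiluminescence. Cells were plated overnight, exposed to compound for 6 hr at 37 C, and then given detection reagent for 60 min at room temperature.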

[5] = biological target: Nuclear receptor ROR-gamma (Homo sapiens) (UniProt P51449); assay: qHTS assay for small molecule antagonists of the retinoid-related orphan receptor gamma (ROR-gamma) signaling pathway (AID 651802);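 also: luciferase reporter luminescence driven by ROR response element; series mostly up to about 92 µM; % is scaled to controls: 0 for no effect and ±100 for the full control effect; nearly all actives have a fitted effect of over 60% in size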
In short: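 CHO, TET-inducible ROR + RORE-LUC reporter, 1536-well qHTS. Compound pinned, doxycycline added, 16hr 37C/5% CO2. ONE-Glo, 30 min RT, luminescence; signal drop scored as antagonism.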

[6] = qHTS assay for small molecule agonists of the antioxidant response element (ARE) signaling pathway measured by Nrf2-dependant transcriptional activity (AID 720636; active = well fitted curve in the direction sought with a large enough effect in the repeat runs; an effect the other way counts as inactive or inconclusive; also: % of control where 0% means no effect)
In short: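 Quantitative HTS format in HepG2 cells stably expressing an ARE-luciferase reporter; 16 hr compound treatment at 37 C, luciferase signal detected with ONE-Glo.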

[7] = qHTS assay for small molecule antagonists of the retinoid-related orphan receptor gamma (ROR-gamma) signaling pathway - cell viability counter screen (AID 720652; active = well fitted curve in the direction sought with a large enough effect in the repeat runs; an effect the other way counts as inactive or inconclusive;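 also: series mostly up to about 92 µM; compound exposure lasted 16 hr before ATP read; % is scaled to controls: 0 for no effect and ±100 for the full control effect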)
In short: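 Luminescence from CellTiter-Glo after 30 min at room temperature reported cellular ATP as the cytotoxicity measure. Cells were the CHO reporter line with doxycycline-induced ROR-gamma expression, exposed to compound for 16 hr at 37 C.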

[8] = qHTS assay for small molecule agonists of the antioxidant response element (ARE) signaling pathway measured by Nrf2-dependant transcriptional activity - cell viability counter screen (AID 720653; active = well fitted curve in the direction sought with a large enough effect in the repeat runs; an effect the other way counts as inactive or inconclusive; also: % is scaled to controls: 0 for no effect and ±100 for the full control effect); conditions: ARE-bla HepG2 viability, CellTiter-Glo ATP luminescence, 16 h; max response: hits give low values
In short: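 ARE-bla HepG2 cells treated with compounds for 16 h at 37C; this counter screen measures viability as intracellular ATP by CellTiter-Glo luminescence after 30 min at room temperature.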

[9] = qHTS assay for cell viability of HEK293 cells (AID 743288); conditions: ATP luminescence (CellTiter-Glo), 18 h; max response: hits give low values; also: % is scaled to controls: 0 for no effect and ±100 for the full control effect; nearly all actives have a fitted effect of over 50% in size
In short: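 Total intracellular ATP, measured with a luciferase-coupled reagent, indicates the number of viable HEK293 cells. Exposure to test chemicals lasts 18 h at 37 C in 1,536-well format at 2,000 cells/well.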

[10] = qHTS assay for cell viability of the p53RE-bla HCT-116 cell line (AID 743292); also: % is scaled to controls: 0 for no effect and ±100 for the full control effect; nearly all actives have a fitted effect of over 55% in size
In short: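 Viability of compound-treated p53RE-bla HCT-116 cells is taken from ATP-dependent luciferase luminescence. Treatment lasts 16 h at 37 C after a 5 h settling period; detection follows 30 min at room temperature.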

[11] = Viability counterscreen for antagonist of constitutive androstane receptor (CAR) against the NCATS DSHEA and TCM libraries (AID 1794837);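 also: compound exposure lasted 24 h before viability reading; 0% is about no effect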
In short: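 Viability was measured by CellTiter-Fluor fluorescence (405/540 nm, 1 hr) in HepG2-CYP2B6-hCAR cells. Cells were co-treated 24 hr with 48 uM CITCO (final), antagonist mode, and test substances.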

[12] = Viability counterscreen for agonist of constitutive androstane receptor (CAR) against the NCATS DSHEA and TCM libraries (AID 1794838); also: 0% is about no effect
In short: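 Cell viability, from CellTiter-Fluor fluorescence (405/540 nm), was scored after a 24 h, 37C exposure of HepG2 cells carrying CYP2B6 reporter and hCAR to test substances in presence of 0.75 uM PK11195.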

[13] = biological target: Nuclear receptor subfamily 1 group I member 3 (Homo sapiens) (UniProt Q14994); assay: Primary qHTS for agonist of constitutive androstane receptor (CAR) against the NCATS DSHEA and TCM libraries (AID 1794839);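 also: HepG2 cells expressing human CAR with a CYP2B6 reporter plus PK11195 antagonist; 0% is about no effect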
In short: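 Agonist mode in presence of hCAR antagonist PK11195 (0.75 µM final): test substances, 24 h, 37 °C, on HepG2-CYP2B6-hCAR cells. Same-well readouts: fluorescence viability, then ONE-Glo luminescence; CITCO as reference agonist.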

[14] = HepG2 viability counterscreen (readout 1: protease activity) against the NCATS DSHEA and TCM libraries (AID 1794841);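 also: cells exposed to compounds for about 24 h before the protease read; 0% is about no effect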
In short: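 Readout 1: cellular protease activity, GF-AFC substrate (25 uM final, 30 min, fluorescence 380/510 nm). Readout 2: ATP content by CellTiter-Glo luminescence after 30 min at RT. Both follow ~24 h exposure of HepG2 cells (1,000/well) to substances.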

[15] = biological target: Cytochrome P450 3A4 (Homo sapiens) (UniProt P08684); assay: qHTS for inhibitors of CYP3A4 against the NCATS DSHEA and TCM libraries (AID 1919971);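 also: % is scaled to controls: 0 for no effect and ±100 for the full control effect; inhibition lowers luminescence from luciferin made by CYP3A4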
In short: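 Read-out is luminescence after P450-Glo detection (30 min, RT). Before that: 15 min compound–enzyme preincubation, then 30-45 min reaction with 1x NADPH regeneration solution, substrate concentration isoform-specific.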

[16] = biological target: Cytochrome P450 2D6 (Homo sapiens) (UniProt P10635); assay: qHTS for inhibitors of CYP2D6 against the NCATS DSHEA and TCM libraries (AID 1919972); also: % is scaled to controls: 0 for no effect and ±100 for the full control effect
In short: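 Luminescent P450-Glo read-out of CYP2D6 turnover of a luciferin substrate after NADPH-driven reaction of 30-45 min at room temperature. Compounds were first preincubated 15 min with enzyme at titrated concentrations; quinidine was the intraplate control.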

[17] = KB-3-1 P-gp reporter qHTS against the NCATS DSHEA and TCM libraries (AID 1919975); also: 0% is about no effect
In short: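 Cell viability by CellTiter-Glo luminescence following ~72 h compound exposure (concentration-response). Uses parental, non-P-gp-overexpressing KB-3-1 line, 500 cells/well in DMEM/10% FBS, attached ~4 h before dosing.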

[18] = qHTS Counterscreen for compound interference against the NCATS DSHEA and TCM libraries (AID 1919978); conditions: firefly luciferase detection reagent interference, luminescence;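 also: compounds preincubated with 1 µM D-luciferin or buffer before detection reagent; % of control where 0% means no effect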
In short: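 With 1 uM D-luciferin or phosphate buffer only, compounds at final 19.5 nM–39.8 uM were incubated for 15 min at room temperature. Luciferase detection reagent was then added, and luminescence was measured after a further 30 min at room temperature.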

[19] = Dual reporter qHTS for agonist of Pregnane X Receptor (hPXR) against the NCATS DSHEA and TCM libraries: Fluorescence readout (AID 1920058); also: 0% is about no effect
In short: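 HepG2 hPXR-Luc, 2000 cells/well, 5 h attach; cpds ~24 h, 37 °C/5% CO2; CellTiter-Fluor 1 h; fluor. Ex/Em 405/540 nm = viability.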

[20] = biological target: Nuclear receptor subfamily 1 group I member 2 (Homo sapiens) (UniProt O75469); assay: Dual reporter qHTS for agonist of Pregnane X Receptor (hPXR) against the NCATS DSHEA and TCM libraries: Luminescence readout (AID 1920059); also: 0% is about no effect
In short: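 hPXR-Luc HepG2 cells, 2000/well in 5% charcoal-stripped FBS medium, attached 5 h, then exposed 24 h at 37C to compounds. Viability by CellTiter-Fluor, then luciferase luminescence with ONE-Glo.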

[21] = biological target: Nuclear receptor subfamily 1 group I member 2 (Homo sapiens) (UniProt O75469); assay: Dual reporter qHTS for antagonist of Pregnane X Receptor (hPXR) against the NCATS DSHEA and TCM libraries: Luminescence Readout (AID 1920060);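 also: HepG2 cells carrying hPXR luciferase reporter stimulated with rifampicin at 2 µM; 0% is about no effect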
In short: (§1)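 hPXR-Luc HepG2 cells exposed 24 h at 37 C to compounds with 2 uM rifampicin in antagonist mode; luciferase luminescence measured by ONE-Glo, with CellTiter-Fluor viability read beforehand.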

[22] = Dual reporter qHTS for antagonist of Pregnane X Receptor (hPXR) against the NCATS DSHEA and TCM libraries: Fluorescence Readout (AID 1920061); also: 0% is about no effect
In short: as §1

[23] = biological target: Nuclear receptor subfamily 1 group I member 2 (Rattus norvegicus) (UniProt Q9R1A7); assay: qHTS assay for small molecule activators of the rat pregnane X receptor (rPXR) signaling pathway (AID 651751; call rule not given here; also: 0% is about no effect); conditions: rPXR reporter cells, luciferase (One-Glo), 24 h
[24] = qHTS assay for small molecule activators of the human pregnane X receptor (PXR) signaling pathway (AID 720659; call rule not given here; also: 0% is about no effect)

Sequence of Nuclear receptor subfamily 1 group I member 2 (Homo sapiens) (O75469 whole entry, looked up): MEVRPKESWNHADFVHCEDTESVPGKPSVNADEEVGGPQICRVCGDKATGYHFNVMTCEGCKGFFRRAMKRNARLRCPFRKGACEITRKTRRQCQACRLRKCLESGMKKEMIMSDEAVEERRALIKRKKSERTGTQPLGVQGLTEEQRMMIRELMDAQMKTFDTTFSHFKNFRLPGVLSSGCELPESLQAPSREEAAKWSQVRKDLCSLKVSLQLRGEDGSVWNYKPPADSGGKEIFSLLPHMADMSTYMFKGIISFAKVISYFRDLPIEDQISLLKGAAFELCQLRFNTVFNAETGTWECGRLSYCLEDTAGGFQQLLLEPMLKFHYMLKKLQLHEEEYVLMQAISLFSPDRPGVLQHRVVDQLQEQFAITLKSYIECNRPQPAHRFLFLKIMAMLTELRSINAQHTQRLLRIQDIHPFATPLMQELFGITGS
Sequence of Cytochrome P450 2D6 (Homo sapiens) (P10635 whole entry, looked up): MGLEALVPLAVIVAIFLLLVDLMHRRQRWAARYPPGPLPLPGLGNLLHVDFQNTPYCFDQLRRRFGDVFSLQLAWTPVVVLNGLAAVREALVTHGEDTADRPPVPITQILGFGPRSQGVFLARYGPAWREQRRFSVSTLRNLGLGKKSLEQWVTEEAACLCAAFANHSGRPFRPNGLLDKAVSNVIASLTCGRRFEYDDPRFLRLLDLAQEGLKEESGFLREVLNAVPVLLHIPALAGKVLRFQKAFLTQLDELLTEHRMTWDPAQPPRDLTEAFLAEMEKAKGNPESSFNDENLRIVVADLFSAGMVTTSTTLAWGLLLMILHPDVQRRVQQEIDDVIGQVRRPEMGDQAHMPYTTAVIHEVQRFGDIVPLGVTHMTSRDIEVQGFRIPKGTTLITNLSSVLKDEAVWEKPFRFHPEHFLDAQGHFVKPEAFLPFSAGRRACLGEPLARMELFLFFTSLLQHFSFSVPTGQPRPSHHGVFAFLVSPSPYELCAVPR
Sequence of Nuclear receptor subfamily 1 group I member 2 (Rattus norvegicus) (Q9R1A7 whole entry, looked up): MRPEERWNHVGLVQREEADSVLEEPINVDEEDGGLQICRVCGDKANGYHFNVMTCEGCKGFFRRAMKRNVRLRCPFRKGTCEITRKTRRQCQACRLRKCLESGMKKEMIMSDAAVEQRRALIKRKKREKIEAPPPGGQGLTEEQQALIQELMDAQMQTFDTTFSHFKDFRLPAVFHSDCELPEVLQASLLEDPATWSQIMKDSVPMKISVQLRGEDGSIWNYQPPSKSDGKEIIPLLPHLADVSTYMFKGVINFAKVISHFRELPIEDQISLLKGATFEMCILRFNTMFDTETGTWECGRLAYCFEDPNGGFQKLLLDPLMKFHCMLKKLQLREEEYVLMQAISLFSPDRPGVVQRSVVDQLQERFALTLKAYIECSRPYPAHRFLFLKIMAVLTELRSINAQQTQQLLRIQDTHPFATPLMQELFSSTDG
Sequence of Nuclear receptor subfamily 1 group I member 3 (Homo sapiens) (Q14994 whole entry, looked up): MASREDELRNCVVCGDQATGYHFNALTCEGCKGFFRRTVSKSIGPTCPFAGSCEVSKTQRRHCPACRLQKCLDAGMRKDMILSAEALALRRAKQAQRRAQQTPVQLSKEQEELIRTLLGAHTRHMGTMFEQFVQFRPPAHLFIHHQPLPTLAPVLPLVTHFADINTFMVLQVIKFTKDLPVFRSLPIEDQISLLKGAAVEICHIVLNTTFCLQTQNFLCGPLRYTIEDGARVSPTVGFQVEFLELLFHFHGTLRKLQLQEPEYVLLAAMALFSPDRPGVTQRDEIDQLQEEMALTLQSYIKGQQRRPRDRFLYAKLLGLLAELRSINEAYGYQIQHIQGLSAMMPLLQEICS
Sequence of Nuclear receptor ROR-gamma (Homo sapiens) (P51449 whole entry, looked up): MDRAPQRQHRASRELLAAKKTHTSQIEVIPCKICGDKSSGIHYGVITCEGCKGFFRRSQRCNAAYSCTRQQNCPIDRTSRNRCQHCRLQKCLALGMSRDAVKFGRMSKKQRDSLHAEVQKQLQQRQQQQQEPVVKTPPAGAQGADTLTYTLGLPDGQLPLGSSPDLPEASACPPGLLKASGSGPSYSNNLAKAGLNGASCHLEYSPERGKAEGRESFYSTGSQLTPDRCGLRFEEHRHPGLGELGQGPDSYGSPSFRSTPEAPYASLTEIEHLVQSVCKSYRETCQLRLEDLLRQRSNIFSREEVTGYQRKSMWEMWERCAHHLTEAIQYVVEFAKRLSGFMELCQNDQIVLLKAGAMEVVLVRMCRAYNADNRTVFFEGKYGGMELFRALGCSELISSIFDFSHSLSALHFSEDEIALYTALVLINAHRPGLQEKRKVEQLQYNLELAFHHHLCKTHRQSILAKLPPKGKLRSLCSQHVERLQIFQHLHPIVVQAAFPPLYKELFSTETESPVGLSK
Sequence of Peroxisome proliferator-activated receptor alpha (Homo sapiens) (Q07869 whole entry, looked up, the tested form may be a part): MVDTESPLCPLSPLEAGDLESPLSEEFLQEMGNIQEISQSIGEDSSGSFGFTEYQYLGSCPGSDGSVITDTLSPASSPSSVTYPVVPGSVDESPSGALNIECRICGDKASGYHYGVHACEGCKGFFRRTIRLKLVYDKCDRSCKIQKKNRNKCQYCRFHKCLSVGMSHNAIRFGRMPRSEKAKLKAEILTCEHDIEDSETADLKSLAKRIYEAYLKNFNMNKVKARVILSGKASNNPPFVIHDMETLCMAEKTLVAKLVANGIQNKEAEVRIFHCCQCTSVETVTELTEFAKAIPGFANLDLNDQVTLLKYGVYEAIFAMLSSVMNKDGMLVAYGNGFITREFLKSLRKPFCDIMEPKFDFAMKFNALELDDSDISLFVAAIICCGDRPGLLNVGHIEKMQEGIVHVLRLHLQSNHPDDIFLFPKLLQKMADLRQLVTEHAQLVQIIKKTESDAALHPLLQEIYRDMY
Sequence of Cytochrome P450 3A4 (Homo sapiens) (P08684 whole entry, looked up, canonical isoform): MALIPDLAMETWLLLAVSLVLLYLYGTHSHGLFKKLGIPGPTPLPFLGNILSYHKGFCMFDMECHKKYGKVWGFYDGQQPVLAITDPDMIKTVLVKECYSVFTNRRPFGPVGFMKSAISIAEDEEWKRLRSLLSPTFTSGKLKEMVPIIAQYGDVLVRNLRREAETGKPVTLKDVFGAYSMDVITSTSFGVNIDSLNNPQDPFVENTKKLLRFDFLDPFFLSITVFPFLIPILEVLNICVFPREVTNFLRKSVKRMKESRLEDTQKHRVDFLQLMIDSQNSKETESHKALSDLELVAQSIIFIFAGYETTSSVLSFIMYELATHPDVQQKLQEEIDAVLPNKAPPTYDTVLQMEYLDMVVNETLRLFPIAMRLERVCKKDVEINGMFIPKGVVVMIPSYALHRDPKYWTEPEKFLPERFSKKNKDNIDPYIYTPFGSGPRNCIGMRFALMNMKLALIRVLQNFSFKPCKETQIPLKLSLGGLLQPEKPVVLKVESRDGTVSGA
Sequence of Tumor necrosis factor (Homo sapiens) (P01375 whole entry, looked up): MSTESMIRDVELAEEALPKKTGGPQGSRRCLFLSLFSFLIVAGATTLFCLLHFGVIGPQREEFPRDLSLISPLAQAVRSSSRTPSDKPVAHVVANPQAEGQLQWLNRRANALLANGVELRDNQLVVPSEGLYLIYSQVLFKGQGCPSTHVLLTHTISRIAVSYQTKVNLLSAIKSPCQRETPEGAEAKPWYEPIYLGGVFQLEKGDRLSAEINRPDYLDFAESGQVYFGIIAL

C=C(C)C1CC=C(C)C(O)C1 (centres undefined)
inactive: Potency [1] | outcome [2] | activation [3] -0.5% | max response [4] -4.25% | Potency [5] | Potency [6] | Potency [7] | max response [8] -2.07% | max response [9] 0.258% | Potency [10] | outcome [11] | outcome [12] | Potency [13] | outcome [14] | Potency [15] | Potency [16] | outcome [17] | max response [18] 4.01% | outcome [19] | Potency [20] | outcome [21] | outcome [22] | max response [23] 2.42% | outcome [24]
